Where “and” joins values, the source holds several entries; their conditions need not be identical. Equal values may be shown once. Where a name gives a salt, the structure may show the parent alone.
Tested on: HeLa
Assay: MALAT1 nuclear FISH intensity, robust Z-score vs DMSO; higher = more nuclear MALAT1 lncRNA, active = -3 or less
Settings: 10 µM; 6 h
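Further: High-content confocal imaging of branched-DNA amplified FISH in 384-well plates, Hoechst-defined nuclei, score is well value minus plate DMSO median over DMSO robust SD, four wells per compound.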

SMILES	MALAT1 nuclear FISH intensity
NCCCC[C@H](N[C@@H](CCc1ccccc1)C(=O)O)C(=O)N1CCC[C@H]1C(=O)O [Lisinopril Dihydrate]	-1.38 (inactive)
Oc1c2ccccc2c2c3c(cccc13)N=N2	-1.29 (inactive) and -0.582 (inactive)
COc1cccc(-c2cc(=O)c3ccccc3o2)c1N	-0.178 (inactive) and 0.3 (inactive) and 1.49 (inactive)
OC[C@@H](O)[C@H](O)[C@@H](O)CO [Xylitol]	-0.295 (inactive)
CC(C)NCC(O)COc1ccc(CC(N)=O)cc1 (stereo not drawn)	-0.232 (inactive)
N[C@@H](CC(=O)N1CCn2c(nnc2C(F)(F)F)C1)Cc1cc(F)c(F)cc1F [Sitagliptin Phosphate]	-0.472 (inactive)
CCCCC/C=C\C/C=C\C/C=C\C=C\[C@@H](O)CCCC(=O)O	0.216 (inactive)
NC(=O)N1c2ccccc2CC(=O)c2ccccc21 [Oxcarbazepine]	0.499 (inactive)
CCCCCCCCCC(=O)OCC(CO)OC(=O)CCCCCCCCC (stereo not drawn) [1,2-Didecanoyl-glycerol (10:0)]	-0.0635 (inactive)
O=C(O)c1ccccc1 [Benzoic acid]	0.84 (inactive)
CC(N/C(=N\C#N)Nc1ccncc1)C(C)(C)C (stereo not drawn) [Pinacidil]	2.6 (inactive)
CC1(C)NC(=O)N(c2ccc([N+](=O)[O-])c(C(F)(F)F)c2)C1=O [Nilutamide]	-0.809 (inactive)
CC(C)(O)c1ccccc1CC[C@@H](SCC1(CC(=O)O)CC1)c1cccc(/C=C/c2ccc3ccc(Cl)cc3n2)c1	0.559 (inactive)
O=C(NCCCCCCNC(=O)ON=C1CCCCC1)ON=C1CCCCC1	-1.01 (inactive) and -1.36 (inactive)
CC[C@H](C)C(=O)O[C@H]1CCC=C2C=C[C@H](C)[C@H](CC[C@@H]3C[C@@H](O)CC(=O)O3)[C@H]21 [Mevastatin]	-1.03 (inactive)
O=C(Nc1ccccc1)c1cc([N+](=O)[O-])ccc1Cl	-1.22 (inactive) and -0.08 (inactive)
CN(C)CCCn1cc(C2=C(c3c[nH]c4ccccc34)C(=O)NC2=O)c2ccccc21	-0.278 (inactive) and -2.74 (inactive)

SMILES	MALAT1 nuclear FISH intensity
CN1CCN2c3ncccc3Cc3ccccc3C2C1 (stereo not drawn) [Mirtazapine]	-0.438 (inactive)
NC(=O)N1c2ccccc2C=Cc2ccccc21 [Carbamazepine]	-0.0498 (inactive)
COc1cc2nc(N3CCN(C(=O)c4ccco4)CC3)nc(N)c2cc1OC [Prazosin hydrochloride]	-0.417 (inactive)
CN1CC2c3ccccc3Oc3ccc(Cl)cc3C2C1 (stereo not drawn) [Asenapine Maleate]	-1.04 (inactive)
OC[C@@H](O)[C@@H](O)[C@H](O)[C@H](O)CO [Mannitol]	0.661 (inactive)
O=C(NCCN1CCC(n2c(=O)[nH]c3cc(Cl)ccc32)CC1)c1ccc(F)cc1 [Halopemide]	-0.559 (inactive)
O=C[C@@H]1CCCN1C(=O)[C@@H]1CCCN1C(=O)OCc1ccccc1 [Z-prolyl-prolinal]	-0.5 (inactive)
OC[C@H]1O[C@@H](O[C@@H]2[C@@H](CO)OC(O)(CO)[C@H]2O)[C@H](O)[C@@H](O)[C@H]1O (mixture of isomers) [Lactulose]	-0.821 (inactive)
CC(C)C[C@@H](C=O)NC(=O)[C@H](CC(C)C)NC(=O)[C@H](CC(C)C)NC(=O)OCc1ccccc1	1.03 (inactive) and 5.91 (inactive)
O=C(O)c1cccnc1 [Niacin]	-1.11 (inactive)
C[C@@H](N)[C@H]1CC[C@H](C(=O)Nc2ccncc2)CC1	-2.88 (inactive) and -3.24 (active)
CC[C@@H]1C(=O)OC[C@@H]1Cc1cncn1C	-0.179 (inactive)
Oc1ccc(-c2nc(-c3ccc(F)cc3)c(-c3ccncc3)[nH]2)cc1	-0.672 (inactive) and -1.03 (inactive)
COc1cc(CNC(=O)CCCC/C=C/C(C)C)ccc1O [Capsaicin]	0.477 (inactive)
CN1CCC[C@@H]1CCO[C@](C)(c1ccccc1)c1ccc(Cl)cc1 [Clemastine fumarate]	1.04 (inactive)
CN[C@@H]1[C@H](O[C@H]2[C@H](O[C@H]3[C@H](O)[C@@H](O)[C@H](N=C(N)N)[C@@H](O)[C@@H]3N=C(N)N)O[C@@H](C)[C@]2(O)C=O)O[C@@H](CO)[C@H](O)[C@H]1O [Streptomycin Sulfate]	-0.687 (inactive)
